# HT1080NT lethal: qHTS for induction of synthetic lethality in tumor cells producing 2HG: qHTS for the HT-1080-NT fibrosarcoma cell line; hit rate 1.6% among 360,000; HT-1080-NT fibrosarcoma viability, CellTiter-Glo ATP luminescence, 48 h; AID 686970, 2013; Potency, µM (highest dose often 46.1 µM), for the others: top-dose activity, negative = less viability, most hits filed as cytotoxic;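 note: NT is the 2HG producing partner of a matched IDH1 knockdown line; potency is the fitted concentration of half-maximal effect; 0% = DMSO-treated cells and -100% = media-only wells without cells; nearly all actives have a fitted effect of over 55% in size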
#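 Viability by CellTiter-Glo luminescence after 48 h compound exposure at 37C of HT-1080-NT cells (750/well, RPMI, 5% FBS). % activity scaled between DMSO wells and medium-only wells, then curve-fitted and categorized by curve class.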
# DT40 TDP1 CPT: qHTS for Inhibitors of human tyrosyl-DNA phosphodiesterase 1 (TDP1): qHTS in cells in presence of CPT | chicken DT40 Tdp1-/-;hTDP1 cells + 20 nM CPT, ATP luminescence, 48 h | Potency, µM (highest dose often 46.2 µM), for the others: at the top dose activity change, negative = growth inhibition, usual class: inhibitors | hit rate 12% among 420,000; note: potency is the fitted concentration of half-maximal effect; nearly all actives have a fitted effect of over 55% in size
#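 Chicken DT40 Tdp1-/- cells complemented with human TDP1, 400 cells/well, exposed to compounds plus 20 nM camptothecin for at least 48 h at 37 C; viability read as ATP content by CellTiter-Glo luminescence.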
# IL1B secr inh: qHTS for Inhibitors of Inflammasome Signaling: IL-1-beta AlphaLISA Primary Screen; THP-1 LPS/ATP IL-1B secretion, AlphaLISA, 16 h; hits give low values; hit rate 4.7% among 360,000; activity change, % at 57.5 µM; in the data active = activity change below about -50%; inconclusive = mostly about -30% to -49%
#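 THP-1 cells pretreated 1 hr with compounds (up to 57.5 uM final), then stimulated with LPS (250 ng/mL final) plus ATP (1.25 mM final); secreted IL-1B measured by AlphaLISA after 16 hr, decreased signal indicating inhibition.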
# TDP1 cell noCPT: qHTS for Inhibitors of human tyrosyl-DNA phosphodiesterase 1 (TDP1): qHTS in cells in absence of CPT | DT40 Tdp1-/- hTDP1 cells, no CPT, ATP luminescence, 48 h | Potency, µM (doses to about 46.2 µM), for the others: at the highest dose activity change, negative = growth inhibition, hits mostly inhibitors | hit rate 15% among 420,000 | AID 686978, 2013; note: potency is the fitted concentration of half-maximal effect; nearly all actives have a fitted effect of over 55% in size
#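 Readout: luminescence from CellTiter-Glo after 30 min in the dark at RT. Cells: DT40 Tdp1-/- with stable hTDP1, 400/well. Exposure: compounds alone, ≥48 hr, 37 °C.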
# HT1080 IDH1KD tx: qHTS for induction of synthetic lethality in tumor cells producing 2HG: qHTS for the HT-1080-IDH1KD cell line | HT-1080 IDH1 knockdown viability, ATP luminescence, 48 h | Potency, µM (series often up to 46.1 µM), for inactives: at the highest dose activity, negative = toxicity, most hits filed as cytotoxic | hit rate 2% among 360,000 | AID 686971, 2013;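 note: potency is the fitted concentration of half-maximal effect; 0% = DMSO wells and -100% = cell-free medium wells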
#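 Cytotoxicity counter-line: IDH1KD HT-1080, 48 h, CellTiter-Glo. Curves classed by r2, magnitude and activity.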
# uPA generation: qHTS for Inhibitors of Cell Surface uPA Generation. Potency, µM (top dose mostly 38.3 µM), inactives show top-dose activity change, negative = inhibition, actives largely listed as inhibitors. cell surface uPA generation assay, qHTS. hit rate 0.31% among 330,000. AID 540303, 2011; active = well fitted inhibition curve with a large enough effect; inconclusive = small, poorly fitted or top-dose-only effect; inactive = no such curve, though single readings can be large or run the other way; tested in mouse RAW 264.7 cells; note: potency is the fitted concentration of half-maximal effect; nearly all actives have a fitted effect of over 55% in size
# Active calls of the source: *; ? = inconclusive; nt = not tested or not shown. Only some compounds are listed: those with a hit (about 19% of all), similar ones and a draw of the others. Unless noted, calls come from the whole dose curve; as a rule, active = well fitted curve in the direction sought with a large enough effect; inconclusive = small, poorly fitted or top-dose-only effect, or another doubt; inactive = no such curve, though single readings can be large; an effect the other way counts as inactive or inconclusive. Unless noted, % is set by controls: 0 for no effect and ±100 for the full control effect.
SMILES,HT1080NT lethal,DT40 TDP1 CPT,IL1B secr inh,TDP1 cell noCPT,HT1080 IDH1KD tx,uPA generation
COc1ccc(CN(C)c2ncnc3sccc23)c(OC)c1OC,?,12µM*,-12,21µM*,?,-25%
Cc1c([N+](=O)[O-])cnc(Sc2ccccc2)c1[N+](=O)[O-],?,?,-16,9.2µM*,?,8.9µM*
Cc1cc(C)nc(NS(=O)(=O)c2ccccc2)n1,1%,-6%,4,-1%,14%,7%
COC(=O)c1cc(-c2ccc(C)o2)nc2ccccc12,0%,7.3µM*,-28,15µM*,-8%,-7%
Cc1cc(C)c(NC(=O)Cn2c(=O)n(CC3CCCO3)c(=O)c3ccccc32)c(C)c1 (stereo not drawn),nt,12%,nt,2%,nt,nt
COc1ccc(NC(=O)Cc2ccc(Cl)cc2)cc1NC(=O)c1ccco1,?,-29%,-56*,?,-23%,nt
Brc1ccc(-c2nc3ncccn3c2NC2CCCCC2)o1,-26%,16µM*,-5,?,-19%,12%
CC(=O)N1CCc2cc(S(=O)(=O)NCCC(=O)NCCc3ccccc3)ccc21,2%,?,29,?,-1%,-1%
O=C(N[C@@H]1c2ccccc2CC[C@@H]1OCc1ccccc1)c1ccc(C(F)(F)F)cc1,5%,-3%,42,-23%,5%,-2%
O=C(N/N=C/c1ccc(OCc2ccccc2)cc1)c1cccs1,-2%,-1%,2,-15%,-2%,1%
CCc1ccc(N=C2NC(=O)/C(=C/c3cc(OC)c(O)c(OC)c3)S2)cc1,-3%,?,11,26µM*,-11%,-11%
CC1(Cc2ccc(Cl)cc2)C(=O)Nc2ccc(-c3cccnc3)cc21 (stereo not drawn),-6%,13µM*,36,12µM*,-25%,nt
COc1ccc(C(CNC(=O)c2cc(S(=O)(=O)NCc3ccccc3)ccc2C)N2CCOCC2)cc1 (stereo not drawn),2%,1%,-27,-20%,-3%,-7%
CC(C)c1ccccc1NC(=S)NC(C)c1ccccc1 (stereo not drawn),0%,?,-10,16µM*,-26%,-4%
CN(C)c1nc(OCCOC(=O)COc2ccc(Cl)cc2Cl)nc(N(C)C)n1,-2%,-8%,19,11%,8%,nt
Cc1cccc(C(=O)NCC(=O)N2CCN(S(=O)(=O)c3cc(C)ccc3C)CC2)c1,-7%,?,12,?,-2%,-4%
CCCn1c(SCC(=O)N(C)CC(=O)Nc2ccc(Cl)cc2)n[nH]c1=O,-3%,-21%,6,?,-9%,5%
Cn1c(=O)c2c(nc(NCc3cccnc3)n2Cc2ccccc2Cl)n(C)c1=O,11%,?,-20,?,5%,?
CC(=O)N1CCc2cc(S(=O)(=O)NCCC3=CCCCC3)ccc21,-9%,9.2µM*,1,2.6µM*,21µM*,-5%
Cc1nc2ccccc2c(=O)[nH]1,7%,?,32,-14%,5%,1%
COc1ccc(/C=N/NC(=O)CCSc2nc3ccccc3s2)cc1,?,5.8µM*,?,2.6µM*,?,4µM*
O=C(CCl)N1c2ccccc2Sc2ccc3ccccc3c21,18µM*,3.7µM*,-104*,2.3µM*,?,nt
CS(=O)(=O)c1ccccc1C(=O)Nc1cc(Cl)ccc1-n1cncn1,-2%,-5%,-1,0%,3%,0%

# Source: PubChem
